M18AAP inhibitor: PfM18AAP enzyme inhibition; recombinant PfM18AAP, H-Glu-NHMec fluorogenic cleavage; inhibition, % at 7.35 µM; 290,000 compounds, 1.2% hits;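 active = inhibition above the campaign mean inhibition over all tested compounds plus 3 SD, cut at about 28% in these data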
HDAC3 inhib: human HDAC3 inhibition. recombinant HDAC3, fluorogenic peptide/trypsin coupled, fluorescence. inhibition, % at 8.3 µM. 320,000 compounds, 0.15% hits. O15379; in the data active = inhibition above about 26%, passing the limit was not always enough; inconclusive = no clear call, values can overlap the other calls
p97 ATPase inh: blocks human p97 ATPase activity; 220,000 compounds, 0.42% hits; recombinant p97 ATPase, Kinase-Glo ATP luminescence, 3 h; inhibition, % at 8 µM; P55072; in the data active = inhibition above about 15%
SUMO HTRF inh: SUMOylation inhibition. HTRF SUMOylation assay, SAE1/SAE2 + UBC9, in vitro. 290,000 compounds, 0.36% hits. inhibition, % at 35 µM; in the data active = inhibition above about 50%, passing the limit was not always enough; inconclusive = no clear call, values can overlap the other calls
Target sequence (P63279 whole entry, looked up): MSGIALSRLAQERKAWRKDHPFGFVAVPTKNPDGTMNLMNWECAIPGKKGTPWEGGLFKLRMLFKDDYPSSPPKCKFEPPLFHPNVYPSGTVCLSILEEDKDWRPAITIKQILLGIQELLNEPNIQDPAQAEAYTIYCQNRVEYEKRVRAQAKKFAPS
G6PDH CS: L. mesenteroides G6PDH inhibition counter-screen; Purified L. mesenteroides G6PDH, diaphorase/resazurin coupled fluorescence, 45 min; inhibition, % at 5 µM; 200,000 compounds, 0.12% hits; in the data active = inhibition above about 50%
PHOSPHO1 block: PHOSPHO1 (human) inhibition. 290,000 compounds, 1.1% hits. recombinant PHOSPHO1, absorbance phosphatase assay. inhibition, % at 13.3 µM; in the data active = inhibition above about 60%
Target sequence (Q8TCT1 whole entry, looked up): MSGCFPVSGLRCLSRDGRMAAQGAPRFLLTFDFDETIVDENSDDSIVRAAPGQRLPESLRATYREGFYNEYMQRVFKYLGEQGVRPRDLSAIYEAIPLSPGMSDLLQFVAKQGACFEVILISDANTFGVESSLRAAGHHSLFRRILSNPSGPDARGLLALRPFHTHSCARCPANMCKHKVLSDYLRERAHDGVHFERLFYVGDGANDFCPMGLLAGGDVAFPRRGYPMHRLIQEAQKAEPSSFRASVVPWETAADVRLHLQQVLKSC
Hits are given with their value; i = inactive; ? = inconclusive; nt = no result shown; ! = not confirmed by another sample. Most compounds without a hit are left out; they make up all but 2.5% or so of the library.

SMILES	M18AAP inhibitor	HDAC3 inhib	p97 ATPase inh	SUMO HTRF inh	G6PDH CS	PHOSPHO1 block
CCOC(=O)COc1cc2oc(=O)cc(C)c2cc1[N+](=O)[O-]	i	i	i	i	i	i
CNS(=O)(=O)c1ccc(C(=O)NCC(=O)NC(C)c2cccs2)cc1 (centres undefined)	nt	i	nt	nt	nt	nt
Cc1cc(OC(=O)c2ccccc2)n(CCC#N)n1	i	87	i	i	i	i
COc1ccc2cc(C(c3nnnn3C(C)(C)C)N3CCc4ccccc4C3)c(=O)[nH]c2c1 (centres undefined)	i	i	i	i	i	i
Cn1ccnc1SCC(=O)NC1CCCCC1	i	i	i	i	i	62
N#Cc1ccsc1NC(=O)C1CCN(C(=O)c2ccc(Cl)cc2)CC1	nt	i	nt	nt	nt	nt
C/C(=N\N1CCN(c2ccccc2)CC1)c1ccc(O)cc1	i	nt	nt	i	nt	i
Cc1ccc(C)c(OCC(=O)Nc2cccc(S(=O)(=O)NC3=NCCCCC3)c2)c1	i	i	nt	i	nt	67.2
CCCn1c(SCc2cc(=O)oc3ccc4ccccc4c23)n[nH]c1=O	i	i	i	i	i	92.3
CCN(C(=O)Cn1nc(C)c([N+](=O)[O-])c1C)C1CCS(=O)(=O)C1 (centres undefined)	nt	i	nt	nt	nt	nt
O=Cc1ccc(-c2nc3ccccc3s2)o1	i	i	i	i	i	i
CCN(CC)c1ccc(SS(=O)(=O)O)cc1	i	i	i	i	i	106!
O=C(CSc1nccn1Cc1ccco1)Nc1ccccc1	i	nt	nt	i	nt	i
Nc1nc2ccccc2n1/N=C/c1cccnc1	i	i	i	nt	nt	nt
CCOc1ccc(C(=O)Nn2cnnc2)cc1OCC	29	i	i	i	nt	i
CC(C)NS(=O)(=O)c1ccc(NC(=O)C(C)OC(=O)CCC2CCCC2)cc1 (centres undefined)	nt	i	nt	nt	nt	nt
CCC(CC)c1nnc(NC(=O)CN2C(=O)c3ccccc3C2=O)s1	i	i	i	i	i	i
N#CC1=C(SCc2ccccc2)NC(=O)CC1c1ccc(O)cc1 (centres undefined)	29	i	i	i	i	i
Cc1cccc(-n2cc(CN3CCN(Cc4nccn4C)CC3)c(-c3cccc(F)c3)n2)c1	i	i	i	i	i	61
COc1ccc(S(=O)(=O)C(C#N)c2nc3ccccc3nc2N2CCC(C)CC2)cc1 (centres undefined)	nt	i	nt	i	i	100
CCN(CC)c1ccc(N=Nc2ncn[nH]2)cc1	30	i	i	i	i	i
CCn1c2ccccc2c2n[nH]c(=S)nc21	i	i	nt	i	nt	i
Cc1cccc(NC(=O)COC(=O)Cc2cccs2)c1C	nt	i	nt	nt	nt	nt
C=CCNC(=S)NNC(=O)c1cccn(Cc2ccc(Cl)c(Cl)c2)c1=O	i	i	i	i	i	78
CCOC(=O)c1c(C)[nH]c(C)c1C(=O)CSc1nc2ccccc2c(=O)n1-c1ccc(C)cc1	i	31	i	i	i	i
SMILES	M18AAP inhibitor	HDAC3 inhib	p97 ATPase inh	SUMO HTRF inh	G6PDH CS	PHOSPHO1 block
COc1ccc(OCc2nn[nH]n2)cc1	i	i	nt	i	nt	i
O=C(Nn1cnnc1)c1cc2c(s1)CCCC2	32	i	i	i	i	i
Nc1cc(OC(=O)c2ccc(F)cc2)nn1S(=O)(=O)c1ccccc1	i	59	nt	i	nt	i
CCCCOc1ccc(C(=O)N(C)CC(=O)Nc2ccc(C)cc2)cc1	i	i	nt	i	nt	i
O=C(CNC(=S)NC(=O)c1ccco1)c1ccccc1	28.8	i	i	i	i	i
COCCNC(=O)c1c(N)n(CCCn2ccnc2)c2nc3ccccc3nc12	i	i	i	87	i	i
CN(C)S(=O)(=O)c1cccc(NC(=O)c2ccc3c(c2)S(=O)(=O)N=C2CCCCCN23)c1	nt	i	nt	nt	nt	nt
CC1(NC(=O)NCCCCCCNC(=O)NC2(C)CCS(=O)(=O)C2)CCS(=O)(=O)C1 (centres undefined)	i	i	nt	i	nt	i
COc1ccc(CNS(=O)(=O)c2cc(CN3C(=O)c4cccnc4C3=O)ccc2OC)cc1	i	i	nt	i	nt	i
COC(=O)C(/C=N/OCc1ccc([N+](=O)[O-])cc1)NC(=O)c1ccccc1 (centres undefined)	i	44	i	i	i	i
O=C(NC(=S)Nc1ccccc1Cl)c1csnn1	i	i	i	i	i	65.0
OCC1(Cc2ccccc2F)CCCN(Cc2c(F)ccc(F)c2F)C1 (centres undefined)	i	i	nt	i	nt	i
N#Cc1c(NC(=O)CSc2nnnn2C2CCCCC2)sc2c1CCCC2	i	i	i	i	i	i

Assay outcomes deposited in PubChem BioAssay by several laboratories.
